The list is not random: actives were taken first. Their share in the collection is about 9.9%.
Tau ThT inhib = blocks human tau fibril formation measured by thioflavin T; recombinant tau K18 P301L, heparin-induced fibrillization, ThT fluorescence; AID 1460; Potency, µM (top dose mostly 57.4 µM), inactives show at the highest dose activity, negative = inhibition, usual class: inhibitors; hit rate 2.1% among 270,000; P10636; active = well fitted curve in the direction sought with a large enough effect; inconclusive = small, poorly fitted or top-dose-only effect, or another doubt; inactive = no such curve, though single readings can be large; an effect the other way counts as inactive or inconclusive; also: nearly all actives have a fitted effect of over 55% in size
Target sequence (P10636 561-689 P618L limits assumed): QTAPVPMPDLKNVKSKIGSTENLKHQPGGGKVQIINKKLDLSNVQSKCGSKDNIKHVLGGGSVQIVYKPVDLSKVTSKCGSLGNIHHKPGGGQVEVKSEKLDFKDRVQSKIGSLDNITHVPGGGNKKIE
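In this qHTS, human K18 P301L tau is incubated with compound and heparin for 6 hr at 37 C, and Thioflavin T fluorescence then reports fibril load.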
Tau fluor cs = counter-screen for tau fibril formation inhibitors; hit rate 0.93% among 280,000; tau K18 P301L Alexa594 fluorescence, heparin fibrillization; Potency, µM (highest dose often 57.7 µM), for the others: at the highest dose activity change, negative = decrease; AID 1463; active = well fitted curve in the direction sought with a large enough effect; inconclusive = small, poorly fitted or top-dose-only effect, or another doubt; inactive = no such curve, though single readings can be large; an effect the other way counts as inactive or inconclusive; also: nearly all actives have a fitted effect of over 55% in size
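Human tau K18 P301L (15 uM unlabeled, 0.24 uM Alexa 594-labeled) in 100 mM sodium acetate pH 7 with 20 uM heparin, 6 hr at 37 C. ThT 30 uM added, 1 hr ambient; Alexa 594 FP and total fluorescence read at 555/632 nm.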
KDM4E inh = JMJD2E (human) inhibition; JMJD2E catalytic domain, FDH-coupled NADH fluorescence (FDH is formaldehyde dehydrogenase); Potency, µM (titrated, usually from 57.1 µM), inactives show at the highest dose activity change, negative = inhibition, actives largely listed as inhibitors; hit rate 1.6% among 230,000;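 also: 0% = wells with enzyme and -100% = buffer wells without enzyme; nearly all actives have a fitted effect of over 50% in size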
Target sequence (B2RXH2 1-337 limits assumed): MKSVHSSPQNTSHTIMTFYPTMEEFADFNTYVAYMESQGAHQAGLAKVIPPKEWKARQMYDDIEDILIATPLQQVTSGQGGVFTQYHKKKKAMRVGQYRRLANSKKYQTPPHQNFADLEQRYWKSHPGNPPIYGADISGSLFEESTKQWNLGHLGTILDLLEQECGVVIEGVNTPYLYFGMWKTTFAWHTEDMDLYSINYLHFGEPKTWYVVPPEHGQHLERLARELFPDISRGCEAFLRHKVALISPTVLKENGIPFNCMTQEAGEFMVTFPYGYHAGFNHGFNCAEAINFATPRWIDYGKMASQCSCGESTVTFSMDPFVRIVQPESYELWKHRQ
HPGD inh = inhibitors of human 15-hydroxyprostaglandin dehydrogenase (HPGD); P15428; purified HPGD, NADH fluorescence kinetic, PGE2 substrate; Potency, µM, for the others: at the highest dose activity change, negative = inhibition, actives largely listed as inhibitors; hit rate 4.3% among 150,000
Target sequence (P15428 whole entry, looked up): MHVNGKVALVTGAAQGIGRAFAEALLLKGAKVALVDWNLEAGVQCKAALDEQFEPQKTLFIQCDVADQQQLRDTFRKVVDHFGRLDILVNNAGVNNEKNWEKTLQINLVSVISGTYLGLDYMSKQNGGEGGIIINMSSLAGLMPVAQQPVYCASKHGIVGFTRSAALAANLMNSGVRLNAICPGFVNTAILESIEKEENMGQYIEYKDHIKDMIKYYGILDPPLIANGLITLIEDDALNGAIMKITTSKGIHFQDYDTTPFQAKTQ
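20 nM HPGD preincubated 15 min at room temperature with compound in 50 mM Tris-HCl pH 8, 0.01% Tween 20. Started with 1 mM NAD+ and 30 uM prostaglandin E2; NADH fluorescence (360/450 nm) read 5 times over 30-s intervals, last minus first.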
ALDH1A1 inh = inhibitors of human aldehyde dehydrogenase 1A1; Purified ALDH1A1, NADH fluorescence, propionaldehyde substrate; Potency, µM (top dose mostly 75.3 µM), without a hit: at the highest dose activity, negative = inhibition, usual class: inhibitors; hit rate 7.3% among 220,000;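 also: plate controls were no enzyme wells and a reference inhibitor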
Tau FP inhib = tau fibrillization inhibition (FP); P10636; K18 P301L tau heparin fibrillization, Alexa594 FP, 6 h; Potency, µM (series often up to 57.7 µM), for the others: top-dose activity, negative = inhibition, usual class: inhibitors; hit rate 0.39% among 280,000; active = well fitted curve in the direction sought with a large enough effect; inconclusive = small, poorly fitted or top-dose-only effect, or another doubt; inactive = no such curve, though single readings can be large; an effect the other way counts as inactive or inconclusive; also: nearly all actives have a fitted effect of over 55% in size
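Recombinant K18 P301L […], labeled with Alexa 594 at 0.24 uM over 15 uM unlabeled; heparin inducer 20 uM final; 37 C, 6 hr; FP endpoint.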
The depositor's hits bear a star; ? = inconclusive; nt = not tested or not shown; [ ] = another dose, or the depositor's remark. Unless noted, calls follow the shape of the dose curve; as a rule, active = well fitted inhibition curve with a large enough effect (not every such curve was filed as active); inconclusive = small, poorly fitted or top-dose-only effect, or another doubt; inactive = no such curve, though single readings can be large or run the other way. Unless noted, % is scaled to controls: 0 for no effect and ±100 for the full control effect; potency is read from the fitted curve at half-maximal effect.

SMILES	Tau ThT inhib	Tau fluor cs	KDM4E inh	HPGD inh	ALDH1A1 inh	Tau FP inhib
Cc1ccc2sc(-c3ccc(NC(=O)/C=C\C(=O)O)cc3)nc2c1	-7.0%	-22.3%	?	nt	?	-3.5%
O=C(Cn1cc(C(F)(F)F)ccc1=O)N/N=C/c1ccccc1O	-1.1%	-1.8%	10µM*	nt	nt	2.6%
Cc1cccc(C(c2sc3nc(-c4ccco4)nn3c2O)N2CCN(Cc3ccccc3)CC2)c1 (stereo unspecified)	-11.7%	-15.0%	nt	nt	nt	-10.8%
COc1ccc(CNC(=O)COC(=O)CC2CCCC2)cc1	6.2%	5.0%	-4.5%	-12.3%	7.94µM*	2.2%
CCOC(=O)C1=C(C)OC(N)=C(C#N)C1c1ccc(C)o1 (stereo unspecified)	-11.8%	-9.0%	-12.1%	-27.9%	?	-1.9%
O=S1(=O)CC/C(=N\Nc2ccccc2)c2ccsc21	-15.5%	?	-11.8%	nt	25.1µM*	-3.4%
COc1ccc(/C=C/C(=O)Nc2ccc3nc(N4CCCCC4)cc(C)c3c2)cc1OC	2.82µM*	7.94µM*[quencher]	nt	nt	nt	?
Cc1cc(C)cc(C(=O)OCC(=O)NCc2cccs2)c1	-2.8%	-3.2%	-16.4%	-20.5%	11.4%	0.6%
NS(=O)(=O)c1ccc(N/N=C/c2ccc(C(=O)O)cc2)c([N+](=O)[O-])c1	11.2µM*	-20.2%	-9.2%	nt	nt	-4.1%
C=CCn1c(SC2CCOC2=O)nc2sc(C)c(C)c2c1=O (stereo unspecified)	-5.6%	-9.7%	1.5%	-25.8%	1.9%	0.2%
O=C(Nc1cccc(Cl)c1)Nc1cccc(Cl)c1	-10.2%	-21.6%	4.4%	-4.2%	?	?
CC1(C)Cc2c(c(N3CCCC3)[nH]c(=S)c2C#N)CO1	-2.4%	-4.2%	-1.8%	-16.6%	?	-1.7%
Cc1ccc2cc(CN(CC3CCCO3)C(=S)NCc3ccco3)c(=O)[nH]c2c1C (stereo unspecified)	-9.5%	-2.0%	-8.8%	-11.0%	22.4µM*	8.0%
COc1ccc(-n2c(-c3ccc(F)cc3)cn3c4c(=O)n(C)c(=O)n(C)c4nc23)cc1	3.2%	-0.1%	nt	nt	nt	1.4%
COc1ccc(C(=O)N2CCC3(CCN(Cc4ccncc4)CC3)CC2)cc1	nt	nt	nt	-3.8%	-3.0%	nt
Cn1c(=O)c2c(nc(NCc3ccc4c(c3)OCO4)n2Cc2ccccc2F)n(C)c1=O	-13.5%	-19.3%	2.0%	-7.2%	12.6µM*	?
CC(/C=N/n1c(-c2ccco2)n[nH]c1=S)=C\c1ccco1	?	-24.1%	?	14.1µM*	31.6µM*	2.5%
CCOC(=O)CCCSc1nc2sc3c(c2c(=O)[nH]1)CCC3	?	-8.5%	-10.3%	3.55µM*	-1.8%	6.8%
O=C(C1CCC(Cn2c(=O)c3sccc3n(Cc3cccc(F)c3)c2=O)CC1)N1CCOCC1 (stereo unspecified)	-9.1%	-11.9%	nt	nt	nt	-0.9%
CCc1ccc2c(Cl)c(C(=O)N/N=C/c3c[nH]c4ccccc34)sc2c1	10µM*	11.2µM*[quencher]	-9.1%	-8.5%	12.6µM*	?
O=C(NCCCCN1CCCC1)c1ccc(Cc2nc3ccccc3[nH]2)cc1	nt	nt	nt	-9.9%	-15.3%	nt
O=C(O)CNC(=O)[C@H]1NC(C(F)(F)F)(C(F)(F)F)OC1(C(F)(F)F)C(F)(F)F	nt	nt	nt	-0.4%	1.2%[13.5 µM]	nt
CCCC(=O)Nc1ccc(Cl)c(NC(=O)c2cccc(OC)c2)c1	9.1%	-0.4%	0.0%	nt	2.82µM*	-3.6%
CCN(CC)CCN1C2=C(C(=O)CC(C)(C)C2)C(c2cccc(F)c2)C2=C1CC(C)(C)CC2=O	1.1%	-0.1%	?	nt	?	14.6%
CC(=O)C1=C(c2ccc(Br)cc2)C(=O)c2ccccc2C1=O	8.91µM*	?	?	-5.7%	-2.0%	?
SMILES	Tau ThT inhib	Tau fluor cs	KDM4E inh	HPGD inh	ALDH1A1 inh	Tau FP inhib
CCOc1ccc(-c2nc(CSCC(=O)N3CCN(c4cccc(C(F)(F)F)c4)CC3)c(C)o2)cc1	?	-15.9%	nt	nt	nt	-5.4%
COc1ccccc1C(=O)OCc1cc(=O)n2c(C)csc2n1	-6.8%	-7.8%	nt	nt	nt	-5.1%
CCN1C(=O)N[C@@H](CCc2ccccc2)[C@@H](C(=O)OC)[C@H]1C	-5.8%[11.5 µM]	-11.7%[11.6 µM]	-2.3%[11.4 µM]	-9.7%	10.4%[13.5 µM]	-5.3%[11.6 µM]
N#CCCN(C(=O)CN1C(=O)NC2(CCCC2)C1=O)c1ccccc1F	-5.6%	-2.1%	3.4%	-9.7%	7.94µM*	-0.1%
CCn1c2ccccc2c2cc(NS(=O)(=O)c3ccccc3C)ccc21	-3.7%	?	-7.8%	-21.8%	-32.2%	9.3%
Cc1ccc(NNC(=S)Nc2ccc(C(C)C)cc2)c(C)c1	14.1µM*	?	-29.6%	?	22.4µM*	-7.7%
O=C(CSC1=NC(=O)C(c2ccccc2)C(=O)N1)Nc1ccccc1[N+](=O)[O-] (stereo unspecified)	?	-12.2%	-10.9%	nt	?	-13.4%
Cc1cc(C)cc(N=c2c([N+](=O)[O-])nn(-c3ccc4c(c3)OCCO4)n2O)c1	?	?	-13.7%	nt	-6.7%	?
COc1ccccc1CN1CCNC(=O)C1CC(=O)NCCC1=CCCCC1 (stereo unspecified)	?	-7.1%	?	nt	25.1µM*	2.3%
Cc1ccnc(NS(=O)(=O)c2cc(C(F)(F)F)ccc2Cl)c1	-1.7%	0.4%	-3.1%	nt	16.2%	-5.2%
COc1ccc(NC(=O)c2cc(S(=O)(=O)Nc3ccc(OC)cc3)cs2)cc1	-15.7%	12.6µM*[quencher]	5.0%	nt	nt	?
Cc1cc(C)c2cc(CN(CCO)Cc3nnnn3Cc3ccc(F)cc3)c(=O)[nH]c2c1	-2.6%	2.5%	?	2.8%	12.6µM*	0.6%
COc1cc([N+](=O)[O-])c(C(=O)N2CCOCC2)c([N+](=O)[O-])c1	-1.3%	-2.4%	-15.7%	-9.7%	6.0%	-2.7%
COc1cc(-c2ccc(NC(=O)NC3CC3)c(OC)c2)ccc1NC(=O)NC1CC1	?	?	?	nt	?	15.0%
CCn1c(O)c(C2=c3ccccc3=NC2=O)c2cc(Br)ccc21	4.4%	3.5%	-7.9%	nt	7.5%	7.6%
O=C(Cc1cnc2ncnn2c1)N1CCc2c([nH]c3ccccc23)C1c1ccccc1F (stereo unspecified)	-13.2%	-15.3%	-4.1%	nt	4.47µM*	-2.1%
CCc1ccc(NC(=O)CSc2nc(-c3ccccc3Cl)nc3c2Cc2c(CO)cnc(C)c2O3)cc1	-10.9%	-15.5%	nt	nt	nt	-5.3%
COc1ccccc1-c1nc2s/c(=C\c3cccs3)c(=O)n2n1	?	-0.8%	?	-7.9%	-12.7%	5.6%
CSc1ccc(S(=O)(=O)Nc2ccc3c(c2)OCCO3)cc1	-0.8%	-24.0%	-5.0%	-19.0%	15.8µM*	7.1%
CC1CCN(C(=O)C2CCN(S(=O)(=O)c3cc(Cl)ccc3Cl)CC2)CC1	nt	15.4%	11.2%	nt	nt	2.1%
CC1CC(C)CN(C(=O)/C(=C\c2ccccc2)c2ccccc2)C1 (stereo unspecified)	-7.6%	-1.4%	-1.9%	11.2µM*	-9.1%	4.7%
CC(=O)n1cc([C@@H]2C=C(C(=O)N3CCN(Cc4ccccc4)CC3)O[C@H](OCc3ccc(CO)cc3)C2)c2ccccc21	?	-15.3%	20µM*	nt	15.8µM*	6.0%
